According to PubChem BioAssay AID1992 (Sanford-Burnham Center for Chemical Genomics, 2009):
In all, about 50,000 compounds went through this assay and about 350 (0.7%) were called active. This excerpt belongs to a sample that is enriched for actives. Unmarked numbers belong to inactive results. No stated cut-off is given here; in the data, active means inhibition above about 60%; inactive means the rest.

Target: Dual specificity protein phosphatase 3 (Homo sapiens) (UniProt P51452)
Test: VHR1 phosphatase inhibitors, primary screen, biochemical, colorimetric, HTS (AID 1992)
Conditions: recombinant VHR phosphatase, colorimetric substrate read-out; at 20 µM; hits give high values

Dual specificity protein phosphatase 3 (Homo sapiens), sequence (P51452 whole entry, looked up): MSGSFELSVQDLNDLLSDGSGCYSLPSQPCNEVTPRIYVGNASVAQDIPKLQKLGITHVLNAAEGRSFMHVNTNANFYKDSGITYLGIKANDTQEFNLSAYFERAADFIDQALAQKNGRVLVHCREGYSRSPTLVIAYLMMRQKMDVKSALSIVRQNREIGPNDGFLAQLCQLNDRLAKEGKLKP

Structure (SMILES) | inhibition
C/C(=C\C(=O)c1ccc(Br)cc1)Nc1ccccc1F | 4.7%
Cc1cccc(NC(=O)CCCOc2ccccc2)c1C | -23.5%
Cc1ccc(S(=O)(=O)NCCNS(C)(=O)=O)cc1[N+](=O)[O-] | -9.6%
Cc1ccc(C)c(NC(=O)CN(c2ccc(F)cc2)S(=O)(=O)c2ccccc2)c1 | -21.2%
O=C1NC(=S)N(c2ccc(Cl)cc2)C(=O)/C1=C/c1ccc(-c2ccccc2C(=O)O)o1 | 95.3% (active)
Cc1ccc(/C=C2/C=C(c3ccccc3)OC2=O)o1 | 74.2% (active)
Cc1cccc(NC(=O)c2cc(-c3ccc(Br)cc3)nc3ccccc23)n1 | -30.2%
CCOC(=O)c1ccccc1N/C=C(\C#N)C(=O)NCc1ccccc1 | -12%
COc1ccc(CN=CC2=C(O)CC(c3ccccc3)CC2=O)cc1 (configuration not stated) | 15.4%
O=C1N=c2ccc(I)cc2=C1c1[nH]c(=S)[nH]c1O | -37.4%
CCOC(=O)c1c(NC(=O)c2ccc(OC)c(OC)c2)sc(C(=O)Nc2ccc(C)cc2C)c1C | -18.8%
COc1ccc(C=O)c2c(O)cccc12 | 2.1%
Cc1cc(C)c2nc3s/c(=C\c4ccc(-c5ccccc5C(=O)O)o4)c(=O)n3c2c1 | 69.3% (active)
O=C(NCc1ccccc1)c1ccc(CN2CCN(c3ccccc3)CC2)cc1 | 5.6%
O=C(O)CCC(=O)Nc1cc(Cl)cc(Cl)c1 | 11.1%
CC1=NN(c2cccc(Cl)c2)C(=O)/C1=C\c1c(C)[nH]n(-c2ccccc2)c1=O | -29.9%
CC1CCCC(C)C1NC1=C(Cl)C(=O)c2ccccc2C1=O (configuration not stated) | -2.5%
Cc1ccccc1NCC(=O)N/N=C\c1cc([N+](=O)[O-])cc(Br)c1O | 31.8%
CN(C)/C=C(/Cl)C=C1C(=O)c2ccccc2C1=O | -2.3%
COc1ccc(/C=N/NC(=O)C2CC2)c(OC)c1OC | -32.4%
S=c1n(CN2CCOCC2)nc(-c2ccccc2Cl)n1-c1ccccc1 | -3.8%
O=C(CSc1ccccc1C(=O)O)c1ccc(-c2ccccc2)cc1 | 2.1%
CCOC(=O)Cc1csc(NC(=O)COc2cc(C)ccc2C(C)(C)C)n1 | 5.7%
O=C1C(=O)N(Cc2ccccc2)C2C=CC=CC12 (configuration not stated) | 7.6%

Structure (SMILES) | inhibition
CCCCOc1ccc(/C=C2/C=C(c3ccccc3)OC2=O)cc1 | 21.2%
Cc1ccc(C)c(OCc2nnc(NC(=O)c3ccccc3)s2)c1 | 5.1%
CCOC(=O)COc1ccc(/C=N\n2nnnc2N)cc1OC | -44.1%
O=C(Nc1c(Cl)cccc1Cl)c1ccc(Cl)c(Cl)c1 | -2%
CCOC(=O)c1c(NC(=O)c2ccccc2C)sc(C(=O)Nc2ccccc2OC)c1C | -2.4%
COc1ccc(NC(=O)C2=C(C)NC(=O)NC2c2ccc(OC)cc2)cc1 (configuration not stated) | 24.2%
CCc1ccc(NC(=O)C(=O)NCCN2CCOCC2)cc1 | 12.8%
Cc1ccc(N2C(=O)/C(=C/N3CCOCC3)c3ccccc3C2=O)cc1 | 13.6%
Cc1ccc(/C=N/c2nc3ccc(Br)cc3s2)c(O)c1 | -5%
CCC(=O)N(CCC1(c2ccc(F)cc2)CCOC(C)(C)C1)Cc1ccc(OC)c(OC)c1 (configuration not stated) | -8.3%
Oc1ccc(Br)cc1/C=N/Nc1ccccn1 | -11%
O=C1S/C(=C/c2ccc(-c3ccc(Cl)cc3Cl)o2)C(=O)N1c1ccccc1 | -7.5%
COc1ccc(OC)c(-n2c(O)c(C=Nc3cccc(C)c3)c(=O)[nH]c2=O)c1 | -17.5%
O=C(O)c1cc(-c2ccc(C=C3C(=O)c4ccccc4C3=O)o2)ccc1O | 9.3%
Cc1nc2cc(S(N)(=O)=O)ccc2n1-c1ccccc1 | 0.2%
COc1ccc(OC(C)C(=O)NCCc2nc3ccccc3[nH]2)cc1 (configuration not stated) | -9.3%
CCOC(=O)C1=C(O)CSC1=Nc1cccc(Cl)c1 | -1.6%
COc1ccc(N2C(=O)C=CC2=O)c([N+](=O)[O-])c1 | 58.9% (active)
CC1(C)CC(NC(=O)c2ccccc2C(=O)O)CC(C)(C)N1 | -26.8%
COc1ccc(N2C(=O)C3C(C2=O)C2C=CC3C23CC3)cc1 (configuration not stated) | -13%
CCOC(=O)c1c(NC(=O)Cc2ccc(Cl)cc2)sc(C(=O)Nc2cccc(OC)c2)c1C | -1.7%
COc1ccc(C2C(C(=O)/C=C/c3ccccc3)=C(O)C(=O)N2CCCCCC(=O)O)c(OC)c1 (configuration not stated) | 29.2%
Cc1nc2cc(-c3ccc(Br)cc3)[nH]n2c(=O)c1C | 10.2%
